Assay results reported in PubChem BioAssay AID590 (National Center for Advancing Translational Sciences (NCATS), 2007).
Out of some 59,000 compounds screened, about 6,500 (11%) were called active. Another 15% or so got no clear call; they are omitted. This is one part of a sample in which actives are shown more often than they occur. Rule as the data show it: active = max dye-equivalent concentration above about 10 nM; inconclusive = mostly about 1.1 nM to 9.6 nM; inactive = weaker than that.

Assay: qHTS Assay for Spectroscopic Profiling in A350 Spectral Region
Settings: Compound autofluorescence, 340/450 nm, Alexa 350 dye-equivalents; stronger effect = higher value
With COCCNc1ncnc2ccc(-c3cccnc3)cc12 the max dye-equivalent concentration was “inactive”. For Cn1cc(-c2nc3cncnc3n(-c3ccccc3)c2=O)c2ccccc21, the max dye-equivalent concentration was “inactive”. In the case of CCn1cc(C(=O)NCc2ccc(OC)cc2OC)c(=O)c2ccc(C)nc21, the max dye-equivalent concentration is reported as “inactive”. With Cc1nc2ccc(NC(=O)N3CCC(c4ccccc4)C3)cc2nc1C (centres undefined) the max dye-equivalent concentration was 410 nM (active). In the case of COc1ccc2c(c1OC)C(=O)OC2c1c(O)nc(SC)n(-c2ccccc2)c1=O (centres undefined), the max dye-equivalent concentration is reported as “inactive”. With CC1=C(C(=O)OC2CCCCC2)C(c2cccnc2)n2ncnc2N1 (centres undefined) the max dye-equivalent concentration was “inactive”. With CCC(CC)C(=O)Nc1cccc(C(=O)N2CCCC2)c1 the max dye-equivalent concentration was “inactive”. In the case of Cc1ccc(C(CC(=O)O)Nc2nc(N3CCCCC3)nc(N3CCCCC3)n2)cc1 (centres undefined), the max dye-equivalent concentration is reported as “inactive”. For COc1cc(C2C(C(=O)c3ccc(C)o3)=C(O)C(=O)N2Cc2cccnc2)ccc1O (centres undefined), the max dye-equivalent concentration was “inactive”. In the case of O=C(Nc1ccccc1)c1cccnc1Nc1ccccc1, the max dye-equivalent concentration is reported as “inactive”. In the case of COc1c(O)cccc1-c1nnn(CCC(=O)OCC(=O)c2ccccc2)n1, the max dye-equivalent concentration is reported as “inactive”. In the case of Cn1c(=O)c2c(nc(SCC(=O)Nc3ccccc3N3CCCCC3)n2C)n(C)c1=O, the max dye-equivalent concentration is reported as “inactive”. In the case of Cn1c(=O)c2c(nc(CN3CCOCC3)n2Cc2ccccc2)n(C)c1=O, the max dye-equivalent concentration is reported as “inactive”. With CCCCOc1ccc(C(C)(O)CCN2CCOCC2)cc1 (centres undefined) the max dye-equivalent concentration was “inactive”. With CCON=C1C(C)(C)C(C)(C)C(C)(C)C1(C)C the max dye-equivalent concentration was “inactive”. In the case of O=C(CC1Nc2ccccc2NC1=O)Nc1ccccc1 (centres undefined), the max dye-equivalent concentration is reported as 100 nM (active). With Cc1cccc(CNc2cc(-c3ccccc3Cl)ncn2)c1 the max dye-equivalent concentration was “inactive”. For CS(=O)(=O)N1CCC2(CC1)CN(Cc1cc(C(F)(F)F)cc(C(F)(F)F)c1)C2, the max dye-equivalent concentration was “inactive”. In the case of COc1ccc(C(=O)n2nc(-c3ccc(Cl)cc3)nc2N)cc1OC, the max dye-equivalent concentration is reported as “inactive”. In the case of O=C(C1CCCO1)N(Cc1ccccc1)c1ccccc1 (centres undefined), the max dye-equivalent concentration is reported as “inactive”. In the case of CCCCC[C@H](O)CCCC(=O)O, the max dye-equivalent concentration is reported as “inactive”. In the case of CCc1nnc(NC(=O)CSc2nnc(Cc3ccccc3)n2-c2ccc(OC)cc2)s1, the max dye-equivalent concentration is reported as “inactive”. For O=C(O)CCC(=O)Nc1ccc(N2CCOCC2)cc1, the max dye-equivalent concentration was “inactive”. In the case of O=C1CN(C(=O)COC(=O)C2CC(=O)N(Cc3ccco3)C2)c2ccccc2N1 (centres undefined), the max dye-equivalent concentration is reported as “inactive”. For COc1ccc(CCn2nnnc2C(c2ccccc2)N2CCN(C)CC2)cc1OC (centres undefined), the max dye-equivalent concentration was “inactive”. In the case of CCc1nnc(NC(=O)c2c(O)c3c([nH]c2=O)CCCC3)s1, the max dye-equivalent concentration is reported as “inactive”. In the case of COc1ccccc1-c1nc(NCCNC(C)=O)c2ccccc2n1, the max dye-equivalent concentration is reported as “inactive”. With CCCCCCn1c(CN2CCCC(C)C2)nc2c1c(=O)n(C)c(=O)n2C (centres undefined) the max dye-equivalent concentration was “inactive”. For CCOc1cc(-c2noc(CCC(=O)N3CCOCC3)n2)ccc1OC, the max dye-equivalent concentration was “inactive”. For Cn1nnc(NC(=O)CSc2ncn[nH]2)n1, the max dye-equivalent concentration was “inactive”. With Cc1cc(NC(=O)CCC(=O)N(c2ccccc2)C(C(=O)NC2CCCC2)c2ccncc2)no1 (centres undefined) the max dye-equivalent concentration was “inactive”. For CC(=O)Nc1ccc(NC(=O)CN2CCCC(C)C2)c(Cl)c1 (centres undefined), the max dye-equivalent concentration was “inactive”. In the case of COC(=O)N1CN(C(=O)OC)CN(C(=O)OC)C1, the max dye-equivalent concentration is reported as “inactive”. For Cn1c(CNc2nc(-c3ccccc3)cs2)nnc1SCC(=O)c1ccccc1, the max dye-equivalent concentration was “inactive”. With CCc1cc(=O)oc2cc(C)cc(OC(C)C(=O)O)c12 (centres undefined) the max dye-equivalent concentration was 110 nM (active). With Cc1nc(C)c(C(=O)Nc2ccc(C)c(F)c2)o1 the max dye-equivalent concentration was “inactive”. In the case of Cc1cccc(CNc2ccnc(-c3cccnc3)n2)c1, the max dye-equivalent concentration is reported as “inactive”. In the case of Cc1ccc(CN2C(=O)CCC2C(=O)NCCCN2CCCCC2C)cc1 (centres undefined), the max dye-equivalent concentration is reported as “inactive”. For N#CC1=C(N)Oc2n[nH]c(CSc3ccccc3)c2C12C(=O)Nc1ccccc12 (centres undefined), the max dye-equivalent concentration was “inactive”. With COC(=O)Nc1nc2ccc(Sc3ccccc3)cc2[nH]1 the max dye-equivalent concentration was 16 nM (active). For CCC(=O)Nc1ccc(C(=O)CSc2nnc(CNc3ccc(Cl)cc3)o2)cc1OC, the max dye-equivalent concentration was “inactive”. With CC(C)(C)c1ccc(C(=O)CSc2ncn[nH]2)cc1 the max dye-equivalent concentration was “inactive”. For COc1ccccc1N(C(=O)Cn1nnc2ccccc21)C(C(=O)NCc1ccco1)c1ccc(C)o1 (centres undefined), the max dye-equivalent concentration was “inactive”. In the case of Cc1cc(C)n(C(=O)c2ccc(S(=O)(=O)N3CCCC3)cc2)n1, the max dye-equivalent concentration is reported as “inactive”. For COc1ccc(OC)c2c(N)c(C#N)c(C(F)(F)C(F)(F)F)nc12, the max dye-equivalent concentration was 150 nM (active). With CCOc1cccc(-c2nnc3sc(COc4ccc(OC)cc4)nn23)c1 the max dye-equivalent concentration was “inactive”. With COc1ccc(-n2c(SCC(=O)Nc3ccc4c(c3)OCO4)nnc2C(C)N2CCCCC2)cc1 (centres undefined) the max dye-equivalent concentration was “inactive”. In the case of COc1ccccc1-n1cnc2cc(C(=O)NCC3CCCO3)ccc21 (centres undefined), the max dye-equivalent concentration is reported as “inactive”. For CC(C)Cc1nc(N2CCOCC2)c(C#N)c2c1CCC2, the max dye-equivalent concentration was 62 nM (active). With CCN1CCc2c(C#N)c(NCc3ccccc3)nc(NCCO)c2C1 the max dye-equivalent concentration was 500 nM (active). With CCOC(=O)N1CCN(C(=O)C2CCN(c3ncnc4c3sc3cccc(F)c34)CC2)CC1 the max dye-equivalent concentration was 18 nM (active). For CC1(C)Cc2c(C#N)c(SCc3nc4ccccc4[nH]3)nc(N3CCOCC3)c2CO1, the max dye-equivalent concentration was 23 nM (active). In the case of CCOc1cccc(-n2nnnc2-c2ccc(OC)cc2)c1, the max dye-equivalent concentration is reported as “inactive”. With CCOC(=O)c1cc2n(c1C)-c1ccccc1C2=O the max dye-equivalent concentration was “inactive”. For O=C(NCCCCO)C(F)(F)C(F)(F)C(F)(F)C(=O)NCCCCO, the max dye-equivalent concentration was “inactive”. For Cc1cc2c(cc1C)NC1=C(N2)O[C@H](c2c[nH]c3ccc(COc4ccccc4)cc23)C1=O, the max dye-equivalent concentration was “inactive”. In the case of COc1ccc(CCN2C(=O)c3[nH]nc(-c4ccccc4O)c3C2c2ccc(C)cc2)cc1OC (centres undefined), the max dye-equivalent concentration is reported as 140 nM (active). In the case of COc1ccc(OC)c(-n2cc3c(=O)n(C)c(=O)n(C)c3c2)c1, the max dye-equivalent concentration is reported as “inactive”. In the case of CC1(C)Cc2ccccc2-c2nc(CN3CCOCC3)[nH]c(=O)c21, the max dye-equivalent concentration is reported as “inactive”. In the case of CSCC[C@H](NC(=O)NCc1cccs1)C(=O)O, the max dye-equivalent concentration is reported as “inactive”. For O=C(CN(c1ccc2c(c1)OCCO2)S(=O)(=O)c1ccccc1)Nc1ccc2c(c1)OCO2, the max dye-equivalent concentration was “inactive”. For C=CCNc1nnc(SCC(=O)N2CCCCC2)c2ccccc12, the max dye-equivalent concentration was 15 nM (active). For Cc1ccc(C(=O)OCC(=O)NCc2ccc3c(c2)OCO3)s1, the max dye-equivalent concentration was “inactive”. For CCCn1c(=NC(C)=O)c(C(=O)OCC)cc2c(=O)n3ccccc3nc21, the max dye-equivalent concentration was 4900 nM (active). In the case of CCc1nnc(NC(=O)CSc2nnc(COc3ccc(C#N)cc3)n2-c2ccccc2)s1, the max dye-equivalent concentration is reported as “inactive”. With CC(C)(C)n1nnnc1C(c1ccc2ncccc2c1)N1CCSCC1 (centres undefined) the max dye-equivalent concentration was “inactive”. For CN(C)CCCn1c2ccccc2c2cnccc21, the max dye-equivalent concentration was “inactive”. For CSc1ccc(-c2c(C#N)c(N)nc3c2c(C)nn3-c2ccccc2)cc1, the max dye-equivalent concentration was 360 nM (active). For COc1ccccc1Cn1c(=S)[nH]c2cc(C(=O)N3CCN(C)CC3)ccc2c1=O, the max dye-equivalent concentration was “inactive”. With O=C(c1ccccc1)c1cccn1CC(=O)N1CCN(c2ccc(F)cc2)CC1 the max dye-equivalent concentration was “inactive”. In the case of COc1cc(NC(=O)N2CCOCC2)cc(OC)c1, the max dye-equivalent concentration is reported as “inactive”. In the case of O=c1cc(-c2ccc(O)c(O)c2)oc2cccc(O)c12, the max dye-equivalent concentration is reported as “inactive”. In the case of Cc1cnc(NC(=O)CSc2nnc(-c3ccccc3)n2Cc2ccccc2)s1, the max dye-equivalent concentration is reported as “inactive”. With CCCc1nnc(NC(=O)CN2C(=O)c3ccccc3S2(=O)=O)s1 the max dye-equivalent concentration was “inactive”. For O=C(c1csnn1)N1CCC2(CC1)CN(c1ncccn1)C2, the max dye-equivalent concentration was “inactive”. With O=C(CC1NCCNC1=O)Nc1ccc(Oc2ccccc2)cc1 (centres undefined) the max dye-equivalent concentration was “inactive”. In the case of COc1ccc2c(CC(=O)Nc3nnc(C4CC4)s3)coc2c1, the max dye-equivalent concentration is reported as 12 nM (active). For CCOc1ccc(CN(Cc2ccco2)C(c2cccs2)c2nnnn2C(C)(C)C)cc1 (centres undefined), the max dye-equivalent concentration was “inactive”. With Cc1cccn2c(=O)c3cc(C(=O)NCc4ccccn4)n(C)c3nc12 the max dye-equivalent concentration was 170 nM (active). With O=C(NCCc1ccc2c(c1)OCCO2)c1cc2ccccc2o1 the max dye-equivalent concentration was “inactive”. For O=C1CCCC2=C1C(c1cccs1)n1nc(SCc3ccccc3)nc1N2 (centres undefined), the max dye-equivalent concentration was 110 nM (active). With Cc1nc2c(c(=O)n1Cc1ccco1)c1nc3ccccc3nc1n2Cc1ccccc1 the max dye-equivalent concentration was 110 nM (active). With O=C(Oc1ccc(-c2nc(-c3ccccn3)no2)cc1)c1ccccc1 the max dye-equivalent concentration was “inactive”. For CC(=O)N1CCC(C(=O)Nc2nc(-c3ccccc3)ns2)CC1, the max dye-equivalent concentration was 1700 nM (active). In the case of COc1ccccc1CNc1ncnc2ccc(-c3c(C)noc3C)cc12, the max dye-equivalent concentration is reported as “inactive”. In the case of CCCC(=O)N1c2ccc(-c3csc(N)n3)cc2CC1C (centres undefined), the max dye-equivalent concentration is reported as “inactive”. For CSc1cccc(NC(=O)C2CCCN2S(=O)(=O)c2ccc3c(c2)CCC(=O)N3)c1 (centres undefined), the max dye-equivalent concentration was “inactive”. In the case of C=C(C)c1cccc(C(C)(C)NC(=O)N2CCN(c3ncccn3)CC2)c1, the max dye-equivalent concentration is reported as “inactive”. In the case of CS(=O)(=O)N(CC(=O)NCc1ccco1)c1ccc2c(c1)OCO2, the max dye-equivalent concentration is reported as 29 nM (active). For Cc1nc2cnc(Oc3cccc(Cl)c3)nc2n(C2CC2)c1=O, the max dye-equivalent concentration was “inactive”. With CCCC(CCC(=O)OC)(C(=O)OCC)c1csc(N)n1 (centres undefined) the max dye-equivalent concentration was “inactive”. For Cc1ccc(NC(=O)CN2CCC3(O)CCCCC3C2c2ccc3c(c2)OCO3)c(C)c1 (centres undefined), the max dye-equivalent concentration was “inactive”. For CCOC(=O)c1c(C)[nH]c(C(=O)COc2ccc3c(c2)OCO3)c1C, the max dye-equivalent concentration was “inactive”. In the case of COc1ccc(CNC(=O)C2CCN(S(=O)(=O)N3CCOCC3)CC2)cc1, the max dye-equivalent concentration is reported as “inactive”. For CC(=O)Nc1ccc(S(=O)(=O)Nc2cccc(NC(=O)C(C)(C)C)c2)cc1, the max dye-equivalent concentration was “inactive”. In the case of CCOc1ccc(CNC(=O)C2CC(=O)N(C3CCCC3)C2)cc1OC (centres undefined), the max dye-equivalent concentration is reported as “inactive”. For Cn1c(=O)c2c(nc(N3CCCCCC3)n2CC(O)COc2ccc(Cl)cc2)n(C)c1=O (centres undefined), the max dye-equivalent concentration was 49 nM (active). With Cc1ccc(C(=O)NCC(=O)O)cc1S(=O)(=O)N1CCCCC1 the max dye-equivalent concentration was “inactive”. In the case of Cc1ccc(C(C(=O)NC2CCCC2)N(Cc2ccco2)C(=O)CCC(=O)Nc2ccccn2)cc1 (centres undefined), the max dye-equivalent concentration is reported as “inactive”. In the case of Cc1cc(C)nc(-n2nc(C)cc2NC(=O)c2ccc(Br)o2)n1, the max dye-equivalent concentration is reported as “inactive”. With CC(=O)/C(C)=N\O the max dye-equivalent concentration was “inactive”. In the case of COc1ccc(C(=O)CSc2nnc(COc3ccccc3)n2Cc2ccco2)cc1, the max dye-equivalent concentration is reported as “inactive”. With O=S(=O)(Nc1ccccc1N1CCOCC1)c1ccc(Cl)s1 the max dye-equivalent concentration was “inactive”. For O=C(CSC1=Nc2ccccc2C2=NC(c3ccccc3)C(=O)N12)NCC1CCCO1 (centres undefined), the max dye-equivalent concentration was 590 nM (active). In the case of N#Cc1c(N)n(CCOC(=O)c2ccc(Cl)cc2)c2nc3ccccc3nc12, the max dye-equivalent concentration is reported as 610 nM (active). In the case of CC(=O)Oc1cccc(N2C(=O)CC(Nc3ccc(N4CCOCC4)cc3)C2=O)c1 (centres undefined), the max dye-equivalent concentration is reported as “inactive”. In the case of COC(=O)c1c(NC(=O)CSc2nc3c(c(=O)n(C)c(=O)n3C)n2C(C)C)sc(C)c1C, the max dye-equivalent concentration is reported as “inactive”. In the case of Cc1cc(C)nc(N(C#N)CC(=O)Nc2ccccc2)n1, the max dye-equivalent concentration is reported as “inactive”. For CC[C@]1(O)C[C@@H]2CN(CCc3c([nH]c4ccccc34)[C@@](C(=O)OC)(c3cc4c(cc3OC)N(C)[C@H]3[C@@](O)(C(=O)OC)[C@H](OC(C)=O)[C@]5(CC)C=CCN6CC[C@]43[C@@H]65)C2)C1, the max dye-equivalent concentration was 54 nM (active).
